This is an account of results in PubChem BioAssay AID841 (Emory University Molecular Libraries Screening Center, 2007).

The structures appear in SMILES notation. The campaign covered roughly 140,000 compounds. About 2,100 (1.5%) were called active. Cut-off read from the data, not from the text of the source: active = protection mostly above about 24% (no sharp cut-off); inactive = mostly below about 26%. Many of the other results were omitted from the sample, so actives are more common in it than they were.

This assay can be described thus: blockers of measles virus-induced cell death – single point, MLSMR library, absorbance, measles RdRp inhibitor project, primary screen (AID 841). To be noted: Measles virus-infected cells, CPE protection, at 4 µM, hits give high values.
Regarding `COc1ccc(C)cc1NC(=O)CCC(=O)Nc1nnc(C(F)(F)F)s1`, the protection (pct of control) was 11.8% (inactive).
To `Cc1ccc(-c2nc3ccccc3[nH]2)cc1N` belongs 6.87% (inactive).
Consider `O=C(COc1ccccc1)NCc1ccc2c(c1)OCO2`, for which the protection (pct of control) was 17.1% (inactive).
The figure for `O=C(CS(=O)(=O)Cc1ccccc1)Nc1cccnc1` is 20.4% (inactive); for `Cc1ccc(S(=O)(=O)N(C)C)cc1NC(=O)COC(=O)c1c(C)noc1C` it is 9.42% (inactive).
To `CCc1ccc(NC2Nc3cc(C)nn3S2)cc1` (configuration not stated) belongs 40.8% (active); to `O=C(CSc1ccc(C(F)(F)F)cc1[N+](=O)[O-])NCCOc1ccccc1`, 16.6% (inactive); to `Cc1ccc(N2C(=O)C(NC(=O)c3c(F)cccc3F)(C(F)(F)F)C3=C2CC(C)(C)CC3=O)cc1` (configuration not stated), 5.53% (inactive).
As to `COc1ccc(-n2c(C)nc3c(cnn3-c3ccccc3)c2=O)cc1`, the protection (pct of control) is 1.2% (inactive).
The figure for `O=C(N/N=C/c1cc([N+](=O)[O-])ccc1O)/C(=C\c1cccs1)NC(=O)c1ccccc1` is 3.64% (inactive); for `COC(=O)C(C)Oc1ccc2c(-c3cccc([N+](=O)[O-])c3)cc(=O)oc2c1` (configuration not stated) it is 4.97% (inactive).
Regarding `C=C(C)c1cccc(C(C)(C)NC(=O)NC2CCCC2)c1`, the protection (pct of control) was 2.05% (inactive).
Regarding `CN(c1ccccc1)S(=O)(=O)c1cccc(NC(=O)Cc2c(F)cccc2Cl)c1`, the protection (pct of control) is 5.27% (inactive).
`COc1cccc2c1OCC1COc3c(c(=O)n(C)c(=O)n3C)C21` (configuration not stated): the protection (pct of control) was 23.9% (inactive).
`O=C(COc1ccc2oc3c(c2c1)CCCC3)Nc1ccccn1`: the protection (pct of control) is 9.54% (inactive).
As to `CS(=O)(=O)c1ccc2nc(NC(=O)CN3CCCCCC3)sc2c1`, the protection (pct of control) was 4.57% (inactive).
To `Cc1ccc2nc(SCc3cn4c(C)cc(C)nc4n3)[nH]c2c1` belongs 15.7% (inactive); to `COc1ccc(/C=C/C(=O)OCC(=O)Nc2cccc(Oc3ccccc3)c2)c(OC)c1`, 22.7% (inactive); to `Cc1cc(NS(=O)(=O)c2ccc(NC(=S)NC(=O)c3ccc(F)cc3Cl)cc2)no1`, 9.68% (inactive).
Consider `Cc1nn(C)cc1CNC(=O)Nc1ccc(Cl)cc1`, for which the protection (pct of control) is 8.21% (inactive).
On to `CCc1ccc(Oc2coc3cc(OC(=O)c4cc5ccccc5oc4=O)ccc3c2=O)cc1`, for which the protection (pct of control) is 5.53% (inactive).
For the molecule `COc1ccc(C(F)(F)F)cc1N/C=C\c1nnnn1-c1ccc(C)cc1`, the protection (pct of control) is 30.4% (active).
On to `Cc1ccc(S(=O)(=O)NCC(=O)N(CC(=O)NC(C)(C)C)Cc2cccs2)cc1`, for which the protection (pct of control) was 32.1% (active).
To `CC(=O)Nc1ccc(NC(=O)c2sc3nc4c(c(-c5ccc(C)cc5)c3c2N)CCC4)cc1` belongs 9.68% (inactive).
To `C/C(=N/NC(=S)Nc1ccccc1)c1ccc2c(c1)OCO2` belongs 20.8% (inactive); to `Cc1ccc(-c2cc(C(=O)N/N=C/C=C/c3ccccc3)n[nH]2)o1`, 25.7% (inactive).
The figure for `O=C(CN1C(=O)/C(=C\c2ccccc2F)SC1=S)Nc1nc2ccccc2s1` is 6.1% (inactive).
With `O=C(Nc1ccn(Cc2ccccc2)n1)c1n[nH]c([N+](=O)[O-])c1Cl`, the protection (pct of control) was 4.93% (inactive).
The figure for `CCOc1ccc(N2C(=O)/C(=C/c3ccc(C)o3)N(C)C2=S)cc1` is 19.4% (inactive).
To `CC(C)c1nccn1S(=O)(=O)c1cc([N+](=O)[O-])ccc1Cl` belongs 14.2% (inactive).
The figure for `COc1ccccc1NC(=O)CSc1nc2sc(C)c(C)c2c(=O)n1Cc1ccco1` is 48.9% (active).
For `CC(C)C(=O)Nc1ccc(C(=O)NNC(=O)c2cccs2)cc1`, the protection (pct of control) is 6.3% (inactive).
With `COc1cc(/C=N/O)ccc1OCc1ccc([N+](=O)[O-])cc1`, the protection (pct of control) was 30% (inactive).
Take `COc1cc(OC)cc(C(=O)Nc2ncc3c(n2)CC(C)(C)CC3=O)c1`: the protection (pct of control) is 9.7% (inactive).
Take `O=C1CCCC2=C1C(c1ccccc1)n1c(s/c(=C/c3cccc(F)c3)c1=O)=N2` (configuration not stated): the protection (pct of control) was 48.1% (active).
The figure for `CN(C)/N=C/c1cc(Cl)cc([N+](=O)[O-])c1O` is 21.7% (inactive); for `CONc1nc2nonc2nc1NOC` it is 8.78% (inactive); for `Cc1ccc(S(=O)(=O)N2CCCC2C(=O)OCc2nc3sc(C)c(C)c3c(=O)[nH]2)cc1` (configuration not stated) it is 4.09% (inactive).
As for `O=C(CNC(=O)C(c1ccccc1)c1ccccc1)N/N=C\c1ccc2c(c1)OCO2`, the protection (pct of control) is 17.5% (inactive).
For the molecule `CCOc1ccc(/C=N/NC(=O)C(C)Sc2ccccn2)cc1OCC` (configuration not stated), the protection (pct of control) is 3.61% (inactive).
As to `CNC(=S)N1CCN(c2ccccn2)CC1`, the protection (pct of control) was 3.85% (inactive).
Take `Nc1nc(NC(=O)/C=C/c2ccccc2)nn1-c1ccccc1`: the protection (pct of control) was 3.85% (inactive).
As for `CC1(C)CC(=O)C(C=NCc2cccnc2)=C(O)C1`, the protection (pct of control) is 2.03% (inactive).
To `CCCN(CCC)c1c([N+](=O)[O-])c(=O)oc2ccccc12` belongs 2.94% (inactive).
To `Fc1c(F)c(C(F)(F)F)c(F)c(F)c1N1CCN(c2ccc3nnc(C(F)(F)F)n3n2)CC1` belongs 52.3% (active); to `COCCCNC(=S)NC(=O)c1ccccc1`, 11.7% (inactive); to `Cc1ccccc1C1=NC(C(F)(F)F)(C(F)(F)F)c2c(n(-c3ccc(F)cc3)c(=O)[nH]c2=O)N1`, 14.5% (inactive).
The figure for `Cc1nc(Cl)c2oc3ccccc3c2n1` is 18.2% (inactive).
For the molecule `CCN(CC)S(=O)(=O)c1cc([N+](=O)[O-])ccc1N=Nc1c(O)n(C)c2ccccc12`, the protection (pct of control) was 4.65% (inactive).
`COc1ccc(NC(=O)c2sc(N3CCOCC3)nc2-c2ccccc2)c(OC)c1`: the protection (pct of control) is 7.3% (inactive).
The figure for `CCCCCCCCC(=O)NCCOc1ccccc1` is 6.49% (inactive).
On to `Cc1ccc(SCC(=O)Nc2ccc3c(c2)OCCO3)cc1`, for which the protection (pct of control) was 26.6% (active).
On to `Cc1nc(-c2ccccc2)cn2c1nc1ccccc12`, for which the protection (pct of control) is 23.6% (inactive).
The figure for `Cc1ccc(S(=O)(=O)N2CCOCC2)cc1C(=O)NC(=S)N(Cc1ccccc1)C(C)C` is 21.7% (inactive); for `Cc1ccc(-c2nc3ccccc3[nH]2)cc1NC(=O)c1sc2ccccc2c1Cl` it is 80.8% (active).
As to `CCOC(=O)C1=C(N)N(c2ccc(C)cc2)C2=C(C(=O)CCC2)C1c1cccs1` (configuration not stated), the protection (pct of control) is 20.1% (inactive).
The figure for `COCc1c(C(=O)N/N=C/C2CC=CCC2)nnn1-c1nonc1N` (configuration not stated) is 5.58% (inactive).
To `O=C(Cn1c(=O)n(Cc2ccco2)c(=O)c2ccccc21)NCC1CCCO1` (configuration not stated) belongs 42.5% (active).
To `COC(=O)c1sc(N)c(C(=O)OC)c1COC(=O)CNS(=O)(=O)c1ccc(C)cc1` belongs 12.3% (inactive); to `COC(=O)[C@H]1Cc2cnoc2C[C@]1(C)C(=O)O`, 8.42% (inactive); to `O=C(Nc1cccc(NC(=O)N2CCN(c3ccccc3)CC2)c1)N1CCN(c2ccccc2)CC1`, 27.8% (inactive).
As for `CCOc1cc(C(=O)Nc2ncccn2)cc(OCC)c1OCC`, the protection (pct of control) is 2.67% (inactive).
The figure for `COc1ccc(-n2c(C)cc(C(=O)COC(=O)c3cc(OC)c(OC)cc3NC(=O)c3cccs3)c2C)cc1` is 5.86% (inactive).
The figure for `COc1ccccc1Nc1ncnc2c1oc1ccccc12` is 44.3% (active); for `CCCC(C)C(=O)OCC(=O)Nc1c(Br)cc(C)cc1Br` (configuration not stated) it is 5.66% (inactive).
The figure for `O=C(NC(=S)Nc1cc(C(F)(F)F)ccc1N1CCOCC1)c1ccc(-c2cccc(Cl)c2)o1` is 1.76% (inactive); for `O=C(CSc1ccc(-c2ccc(F)cc2)nn1)Nc1ccc2c(c1)OCCO2` it is 9.34% (inactive); for `Cc1nn(Cc2ccc(Cl)cc2)c(Cl)c1/C=N/NC(=O)c1cccnc1` it is 11.1% (inactive).
Take `CN(Cc1ccccc1)C(=O)COC(=O)c1ccccc1Nc1ccccc1`: the protection (pct of control) is 18.6% (inactive).
As to `O=C(NC(=S)N1CCN(Cc2ccccc2)CC1)c1ccccc1`, the protection (pct of control) was 18% (inactive).
Take `CCn1c2ccccc2c2cc(NC(=O)COC(=O)c3ccccc3Br)ccc21`: the protection (pct of control) is 15.5% (inactive).
To `CCc1ccc2nc3sc(C(=O)Nc4nnc(CC)s4)c(N)c3cc2c1` belongs 1.37% (inactive); to `Cc1cccc(NC(=O)/C=C/c2ccc3c(c2)OCO3)n1`, 46.6% (active).
To `O=C(/C=C/c1cnc2ccccc2n1)NC1CCCCCC1` belongs 9.7% (inactive).
For `COc1ccc(S(=O)(=O)Nc2ccc(F)cc2)c(C)c1C`, the protection (pct of control) is 62% (active).
Take `Cc1ccccc1Cn1nc(C)c(NC(=O)C(F)(F)F)c1C`: the protection (pct of control) was 2.3% (inactive).
The figure for `COc1ccccc1-c1nnc(NC(=O)c2ccc3ncsc3c2)o1` is 19.4% (inactive).
The figure for `COc1ccc(CN2C(=O)CC(Cc3ccc(C)cc3)C2=O)cc1OC` (configuration not stated) is 7.23% (inactive); for `CCC(C)(C)C1CCC(=NNC(=O)c2ccc(Br)o2)CC1` (configuration not stated) it is 39% (active); for `CN(C)c1ccc(/C=N/NC(=O)c2ccc(Cn3cc(Br)cn3)o2)cc1` it is 28.3% (active).
To `CC1(C)C(C=C(Cl)Cl)C1C(=O)N(Cc1ccc(Cl)cc1)C1CCS(=O)(=O)C1` (configuration not stated) belongs 9.24% (inactive); to `CC(=O)Nc1ccc(C(=O)CSc2nnc(Cc3ccccc3)o2)cc1`, 5.61% (inactive); to `O=C(CSc1ncn[nH]1)Nc1nsc(-c2ccccc2)n1`, 2.9% (inactive).
Consider `CCCSc1nc2c(c(=O)n(C)c(=O)n2C)n1Cc1ccc(C)cc1`, for which the protection (pct of control) is 16.6% (inactive).
The figure for `CCc1cc(C(=O)OC)c(NC(=O)CC2Sc3ccc(C(F)(F)F)cc3NC2=O)s1` (configuration not stated) is 11.3% (inactive); for `Cc1cc([N+](=O)[O-])c(-c2ccc(/C=N/n3cnnc3)o2)cc1Cl` it is 33.8% (inactive).
The figure for `S=c1[nH]nc(-c2ccccc2)n1/N=C/c1c[nH]c2ccccc12` is 2.43% (inactive).
To `CCCCn1c(=O)c(CCC(=O)OCC(=O)Nc2ccc(C)c(Cl)c2)nc2ccccc21` belongs 23.4% (inactive); to `Cc1ccc(-c2csc(NC(=O)Cc3cccs3)n2)cc1C`, 42.2% (active); to `Cc1c(C(=O)N2CCOCC2)[nH]c2ccc(OCc3ccccc3)cc12`, 11.5% (inactive).
In the case of `CCC(=O)Nc1sc(C(=O)N2CCCCC2)c(C)c1C#N`, the protection (pct of control) is 34.3% (active).
The figure for `CC(C)CNC(=O)COC(=O)/C=C/c1ccco1` is 16.1% (inactive); for `CCCOC(=O)c1ccc(N2C(=O)c3ccccc3C2=O)cc1` it is 1.17% (inactive).
Consider `COc1ccc(C(=O)ON=C2c3ccccc3-c3ccccc32)cc1OC`, for which the protection (pct of control) is 9.81% (inactive).
The figure for `O=C(CCc1[nH]c2ccccc2c1Sc1ccccc1)N(CCO)CCO` is 8.37% (inactive); for `CC(=O)Nc1ccc(S(=O)(=O)NC2(C(F)(F)F)C(=O)Nc3c2c(=O)[nH]c(=O)n3Cc2ccccc2)cc1` (configuration not stated) it is 10.5% (inactive).
The figure for `C=CCn1c(-c2ccc3[nH]c(C)c(C)c3c2)n[nH]c1=S` is 41.1% (active).
